Data from PubChem BioAssay AID504545 (Broad Institute, 2011).
Results with a measured potency or affinity are listed apart. Results filed as inconclusive are left out. Calls of active or inactive are those of the source. No rule for the calls is given here.

molecular target: Cyclin-dependent kinase 5 activator 1 (Homo sapiens) + Cyclin-dependent kinase 5 (Homo sapiens) (UniProt Q15078+Q00535); assay: CDK5/p35 kinase inhibitors, dose response, biochemical, cherry-picked samples, set 2 (AID 504545); details: biochemical plate reader; series mostly up to 30 µM
Sequence (Q00535 whole entry, looked up): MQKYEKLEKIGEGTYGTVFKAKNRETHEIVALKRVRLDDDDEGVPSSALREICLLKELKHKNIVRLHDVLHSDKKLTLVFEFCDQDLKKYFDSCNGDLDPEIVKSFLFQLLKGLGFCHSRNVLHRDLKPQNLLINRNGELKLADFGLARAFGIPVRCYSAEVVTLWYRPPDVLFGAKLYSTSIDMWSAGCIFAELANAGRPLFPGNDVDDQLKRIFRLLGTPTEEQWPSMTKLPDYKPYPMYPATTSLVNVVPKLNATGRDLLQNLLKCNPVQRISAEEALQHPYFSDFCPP
Sequence (Q15078 whole entry, looked up): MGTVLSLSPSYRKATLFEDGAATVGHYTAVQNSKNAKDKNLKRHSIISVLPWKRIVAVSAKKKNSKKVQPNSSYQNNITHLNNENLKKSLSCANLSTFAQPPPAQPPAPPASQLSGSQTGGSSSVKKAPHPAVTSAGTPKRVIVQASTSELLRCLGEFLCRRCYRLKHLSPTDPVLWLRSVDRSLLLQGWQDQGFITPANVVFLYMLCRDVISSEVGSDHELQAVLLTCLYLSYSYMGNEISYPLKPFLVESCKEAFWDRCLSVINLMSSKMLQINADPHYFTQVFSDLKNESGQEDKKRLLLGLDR

outcome, inactive:
Cc1nc(Nc2ccccc2)sc1C(=O)c1ccc(F)cc1
CC(C)[C@H](CO)N(Cc1cccc(F)c1)c1nc(Nc2cccc(Cl)c2)c2ncn(C(C)C)c2n1
Cc1ccc(C(=O)O/N=C(\N)c2ccccn2)cc1C
O=C(O)CCC(=O)NCCn1c(-c2ccccc2)csc1=Nc1ccccc1
Cc1ccc2nc(NCc3ccccc3)c(C#N)cc2c1
CC(C)n1cnc2c(NCc3ccc(S(N)(=O)=O)cc3)nc(NCc3ccc(S(N)(=O)=O)cc3)nc21
O=C(O)c1ccc(N/N=C/c2ccc(C(F)(F)F)cc2)cc1
C=CC(=O)Nc1ccc(Nc2ccnc(Nc3ccc(N4CCN(C)CC4)cc3)n2)cc1
Oc1ccc(C=NNc2ccccn2)c(O)c1
CN(C)N1C(N)=C(C#N)C(c2cccs2)C2=C1CCCC2=O (centres undefined)
COc1ccc2oc(C(=O)NCCC(C)C)c(C)c2c1
CCN1C(=O)/C(=C2/Sc3ccc(OC)cc3N2C)SC1=Nc1cccc(O)c1
Clc1cccc(Cl)c1/C=N/Nc1c(Cl)cncc1Cl
CC(C)(C)c1ccc(C(=O)O/N=C(\N)c2ccccn2)cc1
O=[N+]([O-])c1ccc2c(c1)/C(=N\O)c1ccccc1-2
COc1ccccc1C(=O)N1CCN(c2ccccn2)CC1
O=C(c1ccc(F)cc1)c1cnc(Nc2ccccc2)s1
COc1cc(OC)cc(C(=O)N2CCN(c3ccccn3)CC2)c1
Nc1ncnc2c1ncn2C1OC(CO)C(O)C1O (centres undefined)
